From PubChem
An excerpt weighted towards active compounds, which were near 19% of everything screened.
HT1080-NT tox: qHTS for induction of synthetic lethality in tumor cells producing 2HG: qHTS for the HT-1080-NT fibrosarcoma cell line. Potency, µM (highest dose often 46.1 µM), inactives show at the top dose activity, negative = less viability, hits mostly cytotoxic. HT-1080-NT fibrosarcoma viability, CellTiter-Glo ATP luminescence, 48 h. hit rate 1.6% among 360,000;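 also: NT is the 2HG producing partner of a matched IDH1 knockdown line; potency is read from the fitted curve at half-maximal effect; 0% = DMSO-treated cells and -100% = media-only wells without cells; nearly all actives have a fitted effect of over 55% in size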
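Compounds were tested in concentration-response format on HT-1080-NT cells for 48 hours at 37 degrees C. Cell viability came from CellTiter-Glo luminescence; curves were classified by r2, response magnitude and activity.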
DT40 TDP1 CPT: qHTS for Inhibitors of human tyrosyl-DNA phosphodiesterase 1 (TDP1): qHTS in cells in presence of CPT. chicken DT40 Tdp1-/-;hTDP1 cells + 20 nM CPT, ATP luminescence, 48 h. Potency, µM (doses to about 46.2 µM), for the others: top-dose activity change, negative = growth inhibition, hits mostly inhibitors. hit rate 12% among 420,000. AID 686979, 2013; also: potency is read from the fitted curve at half-maximal effect; nearly all actives have a fitted effect of over 55% in size
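Chicken DT40 Tdp1-/- cells complemented with human TDP1, 400 cells/well, exposed to compounds plus 20 nM camptothecin for at least 48 h at 37 C; viability read as ATP content by CellTiter-Glo luminescence.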
HT1080 IDH1KD tx: qHTS for induction of synthetic lethality in tumor cells producing 2HG: qHTS for the HT-1080-IDH1KD cell line; HT-1080 IDH1 knockdown viability, ATP luminescence, 48 h; hit rate 2% among 360,000; Potency, µM (titrated, usually from 46.1 µM), for inactives: at the highest dose activity, negative = toxicity, most hits filed as cytotoxic; AID 686971, 2013;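 also: potency is read from the fitted curve at half-maximal effect; 0% = DMSO wells and -100% = cell-free medium wells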
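Using the IDH1-knockdown HT-1080 line run in the same batch and compound series as the NT line, viability after 48 h at 37 °C was determined by CellTiter-Glo luminescence and expressed as % activity.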
DT40 TDP1 no CPT: qHTS for Inhibitors of human tyrosyl-DNA phosphodiesterase 1 (TDP1): qHTS in cells in absence of CPT; hit rate 15% among 420,000; DT40 Tdp1-/- hTDP1 cells, no CPT, ATP luminescence, 48 h; Potency, µM (top dose mostly 46.2 µM), for inactives: at the top dose activity change, negative = growth inhibition, usual class: inhibitors; also: potency is read from the fitted curve at half-maximal effect; nearly all actives have a fitted effect of over 55% in size
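No-CPT arm: Tdp1-/-;hTDP1 DT40 cells (400/well) plus compounds, incubated ≥48 hr at 37 °C. Readout CellTiter-Glo luminescence.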
IL-1B inflam inh: qHTS for Inhibitors of Inflammasome Signaling: IL-1-beta AlphaLISA Primary Screen | THP-1 LPS/ATP IL-1B secretion, AlphaLISA, 16 h; stronger effect = lower value | activity change, % at 57.5 µM | hit rate 4.7% among 360,000 | AID 743279, 2014; in the data active = activity change below about -50%; inconclusive = mostly about -30% to -49%
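Secreted IL-1B measured by AlphaLISA bead assay after 16 h compound exposure of THP-1 cells; compounds (final up to 57.5 uM) added 1 h before LPS (250 ng/mL) and ATP (1.25 mM) stimulation; lower signal means less secretion.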
Active calls of the source: *; i = inactive; u = inconclusive; x = no result given. Unless noted, calls follow the shape of the dose curve; as a rule, active = well fitted curve in the direction sought with a large enough effect; inconclusive = small, poorly fitted or top-dose-only effect, or another doubt; inactive = no such curve, though single readings can be large; an effect the other way counts as inactive or inconclusive. Unless noted, % is scaled to controls: 0 for no effect and ±100 for the full control effect.

SMILES	HT1080-NT tox	DT40 TDP1 CPT	HT1080 IDH1KD tx	DT40 TDP1 no CPT	IL-1B inflam inh
Cc1ccc(C)c(N2N=C(C(=O)Nc3ccccc3N3CCOCC3)CCC2=O)c1	0%	u	-1%	u	-10
C=CCC[C@@H](Cc1ccc(F)cc1)C(=O)OC[C@@H](Cc1c[nH]c2ccccc12)NC(=O)[C@@H](CC=C)CC(=O)N[C@H](CO)Cc1ccccc1	-20%	u	-1%	u	-7
CCC1(c2ccccc2)NC(=O)N(CC(=O)Nc2ccccc2C(=O)N2CCCCC2)C1=O (centres undefined)	2%	10%	-1%	0%	7
CCOc1ncccc1C(=O)Nc1ccc2c(c1)OCO2	0%	1%	-11%	-16%	11
CCOc1ccc(NCc2ccccc2OCc2cccc(F)c2)cc1	u	u	u	u	-54*
CC[C@H]1OC(=O)C[C@@H](O)[C@H](C)[C@@H](O[C@@H]2O[C@H](C)[C@@H](O)[C@H](N(C)C)[C@H]2O)[C@@H](CCN2C[C@H](C)C[C@H](C)C2)C[C@@H](C)C(=O)/C=C/C(C)=C/[C@@H]1CO[C@@H]1O[C@H](C)[C@@H](O)[C@@H](OC)[C@H]1OC	x	-19%	x	-11%	x
NS(=O)(=O)c1ccc(NC(=S)NCc2ccccc2Cl)cc1	-4%	-23%	-2%	u	-3
Cc1ccc(CN2CCC2(C)C(=O)NC2CCc3ccccc32)cc1 (centres undefined)	-17%	u	-22%	23µM*	1
Cc1cn2c(=O)cc(COc3cccc(NC(=O)c4ccc(C(C)(C)C)cc4)c3)nc2s1	x	16µM*	x	16µM*	x
O=C(Nc1ccc(Cl)c([N+](=O)[O-])c1)C(Sc1ccccc1)c1ccccc1 (centres undefined)	u	u	21µM*	u	-83*
CC(=O)c1c(C)[nH]c(C(=O)CN2CCN(S(=O)(=O)c3ccccc3[N+](=O)[O-])CC2)c1C	-1%	21µM*	-1%	13µM*	-7
CCC1CCc2sc(C(=O)N(C)CC(=O)Nc3ccc(OC)cc3)cc2C1 (centres undefined)	6%	u	22%	21µM*	-3
CC1(C)Cc2c(cnn2-c2ccc(F)cc2)C(NC(=O)CCC(F)(F)F)C1 (centres undefined)	-2%	-18%	0%	-16%	-13
Nc1ccc(O)cc1	x	7.7µM*	x	12µM*	x
CCOc1ccc(NC(=O)C2CCN(S(=O)(=O)c3c(C)noc3/C=C/c3c(C)cc(C)cc3C)CC2)cc1	x	9.2µM*	x	6.5µM*	x
O=C(CN1C(=O)NC2(CCCCCC2)C1=O)Nc1ccc(Br)cc1Br	-2%	u	-19%	-26%	-4
CCCC1=Nc2cc(C(=O)NCCc3ccccc3)ccc2Sc2ccc(C)cc21	x	4.6µM*	x	6.5µM*	x
Cc1oc2cc3c(C(=O)N4CCCCC4)c(C)oc3cc2c1C(=O)N1CCCCC1	7%	u	3%	18µM*	21
CC(C)(C)c1ccc(-n2ncc3c2CCCC3NC(=O)CCn2cncn2)cc1 (centres undefined)	-5%	u	-13%	u	9
CC(=O)N1CCc2nc3sc(C(=O)c4ccc(F)cc4)c(N)c3c(C(F)(F)F)c2C1	x	u	x	21µM*	x
COc1cccc(SCc2noc(C(=O)NCCC(C)C)c2C(=O)NCCC(C)C)c1	u	18µM*	-3%	15µM*	-18
CC(=O)N1CCN(CC(=O)Nc2cccc(S(=O)(=O)N3CCCCC3)c2)CC1	-2%	-16%	-11%	-27%	17
O=c1c(/C=N/O)c(Nc2ccccc2)nc2ccccn12	u	-13%	u	-30%	-17
Cc1cc[n+](CC(=O)c2cccs2)cc1	4%	2%	6%	-9%	-2
CCOC(=O)c1cnc2ccc(OC)cc2c1Nc1cccc(C(C)=O)c1	x	16µM*	x	21µM*	x
SMILES	HT1080-NT tox	DT40 TDP1 CPT	HT1080 IDH1KD tx	DT40 TDP1 no CPT	IL-1B inflam inh
O=C1CCN(CCCc2ccccc2)CCN1[C@H](CO)Cc1ccccc1	2%	u	-7%	-68%	-3
O=C(COc1ccc(Cl)cc1)Nc1nc(-c2cccs2)cs1	-1%	u	-11%	u	4
COc1cccc(CNC(=O)Cc2ccc(-n3c(=O)[nH]c4ccccc4c3=O)cc2)c1	u	4.6µM*	u	3.3µM*	24
CC(C)(C)n1ncc2c(=O)n(CC(=O)Nc3ccc(Cl)cc3)cnc21	-21%	u	-5%	u	39
CCNC(=O)N1C(=O)C2(OCCO2)c2ccccc21	3%	6%	8%	11%	18
Nc1ccc[n+](CC(=O)c2ccc(F)cc2)c1	x	14µM*	x	10µM*	x
COc1cc(Nc2ncc3c(n2)CCN(Cc2ccc(OC(C)C)c(OC)c2)C3)cc(OC)c1	x	16µM*	x	13µM*	x
COc1ccc(S(=O)(=O)Nc2ccc3c(c2)C(=O)N([C@H](C)CO)C[C@H](C)[C@@H](CN(C)S(=O)(=O)c2cccs2)O3)cc1	5%	u	7%	u	-9
CC(C)C(NC(=O)c1ccco1)C(=O)NCC(c1ccco1)N1CCCCC1 (centres undefined)	6%	-4%	3%	-9%	-3
CNc1ncnc2c1ncn2[C@H]1CN(CCc2ccccc2)C[C@@H](CO)O1	28%	u	3%	u	20
CC(O)CNCCCOc1cccc(Oc2ccccc2)c1 (centres undefined)	-1%	16µM*	u	16µM*	-56*
CC(C)c1ccc(CN2CCN(C(=O)CSc3nnnn3C3CC3)CC2)cc1	u	u	-4%	12µM*	u
O=C(c1ccc(Oc2ccc(C(F)(F)F)cc2[N+](=O)[O-])cc1)N1CCOCC1	-1%	u	-3%	15µM*	10
Cc1c(C(=O)NN2CCCCC2)nn(-c2ccc(Cl)cc2Cl)c1-c1ccc(I)cc1	x	u	x	30µM*	x
COC(=O)[C@@]12C[C@@H](CC(=O)N3CCOCC3)C(=O)N(Cc3cccc4ccccc34)C1=CCC(C)(C)C2	-12%	16µM*	-4%	u	-26
c1ccc(SCCN2CCN(c3ccccc3)CC2)cc1	0%	-16%	-1%	-14%	-1
Cc1ccc(S(=O)(=O)N2c3ccccc3OCC2c2ccccc2)cc1 (centres undefined)	u	29µM*	u	16µM*	5
COc1ccc(C(c2c(C)[nH]n(C(N)=S)c2=O)C(C#N)C#N)cc1 (centres undefined)	21%	23µM*	8%	u	-28
